Experimental data reported in PubChem BioAssay (NCATS).
Inconclusive results are not listed. A number with no mark means an inactive call. Calls of active or inactive are those of the source. Calls follow the shape of the dose curve; as a rule, active = well fitted inhibition curve with a large enough effect; inconclusive = small, poorly fitted or top-dose-only effect; inactive = no such curve, though single readings can be large or run the other way.

Target: N-terminal Xaa-Pro-Lys N-methyltransferase 1 (Homo sapiens) (UniProt Q9BV86)
Sequence (Q9BV86 whole entry, looked up): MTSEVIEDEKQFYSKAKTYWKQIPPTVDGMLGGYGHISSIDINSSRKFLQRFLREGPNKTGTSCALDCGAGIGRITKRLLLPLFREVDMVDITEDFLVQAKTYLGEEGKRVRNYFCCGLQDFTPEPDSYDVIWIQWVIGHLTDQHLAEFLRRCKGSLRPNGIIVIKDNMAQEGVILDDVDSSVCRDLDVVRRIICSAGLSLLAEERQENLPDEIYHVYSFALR
Assay: qHTS Assay for Inhibitors of N-terminal methyltransferase 1 (NTMT1): LOPAC validation of the NTMT1 SAHH-coupled ThioGlo3 Assay (AID 1347143); also: % is scaled to controls: 0 for no effect and ±100 for the full control effect
Conditions: recombinant NTMT1, SAHH-coupled ThioGlo3 fluorescence; series mostly up to 114 µM; activity change, negative = inhibition: at the top concentration
In short: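 Fluorescence read-out (excitation 340nm, emission 450nm) of SAH-derived thiol, measured via SAHH coupling and ThioGlo3, taken immediately and after a 30 min room-temperature reaction, then normalized to the background read. Enzyme: NTMT1 at 125nM; cofactor SAM 100uM in the added reagent.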
Also: nearly all actives have a fitted effect of over 70% in size.

Compound | activity change, negative = inhibition [%]
NC(N)=NCc1cccc(I)c1 | -7.2
CN=C(N)NCCC[C@H](N)C(=O)O | -5.46
CCOC(=O)[C@H](CCc1ccccc1)N[C@@H](C)C(=O)N1[C@H](C(=O)O)C[C@H]2CCCC[C@@H]21 | -14.3

Target: Furin (Homo sapiens) (UniProt P09958)
Sequence (P09958 whole entry, looked up): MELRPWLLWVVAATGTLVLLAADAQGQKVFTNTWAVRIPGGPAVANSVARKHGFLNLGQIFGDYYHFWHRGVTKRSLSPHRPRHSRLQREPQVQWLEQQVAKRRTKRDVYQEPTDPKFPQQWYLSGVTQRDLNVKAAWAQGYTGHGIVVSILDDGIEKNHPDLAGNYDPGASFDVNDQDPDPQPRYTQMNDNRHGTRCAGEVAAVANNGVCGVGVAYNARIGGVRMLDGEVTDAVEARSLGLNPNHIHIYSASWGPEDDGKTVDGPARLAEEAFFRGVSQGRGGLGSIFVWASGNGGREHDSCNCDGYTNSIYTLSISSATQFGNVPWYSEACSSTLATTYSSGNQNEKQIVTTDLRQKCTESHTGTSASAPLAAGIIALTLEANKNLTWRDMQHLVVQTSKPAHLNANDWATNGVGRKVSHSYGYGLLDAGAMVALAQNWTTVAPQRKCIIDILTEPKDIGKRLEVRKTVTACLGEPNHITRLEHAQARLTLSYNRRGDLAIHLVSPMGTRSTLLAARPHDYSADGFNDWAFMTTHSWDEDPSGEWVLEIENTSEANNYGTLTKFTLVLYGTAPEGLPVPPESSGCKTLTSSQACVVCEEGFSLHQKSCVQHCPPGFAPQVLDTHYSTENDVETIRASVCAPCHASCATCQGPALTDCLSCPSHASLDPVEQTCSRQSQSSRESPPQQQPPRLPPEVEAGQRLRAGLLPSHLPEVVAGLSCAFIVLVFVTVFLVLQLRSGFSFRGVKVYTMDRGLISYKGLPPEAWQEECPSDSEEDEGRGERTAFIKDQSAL
Assay: Furin counterscreen qHTS for Zika virus inhibitors (AID 1347149); also: potency is read from the fitted curve at half-maximal effect;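 as to activity change, negative = inhibition: purified recombinant full-length human furin enzyme at 5 nM; fluorescence gain from furin cutting a BOC-RVRR-AMC peptide substrate over 15 min; top concentration of the series differs between compounds; plate controls were no-inhibitor control for no effect and no-enzyme control for full effect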
Conditions: furin enzymatic counterscreen, fluorogenic substrate; series mostly up to 57.5 µM; activity change, negative = inhibition: at the top concentration
In short: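 Fluorogenic cleavage of BOC-RVRR-AMC (2 microM final, Km ~15 µM) was monitored (ex 340, em 450 nm) at 37C after 15 min RT preincubation of 5 nM furin with compounds in HEPES pH 7.0 buffer with CaCl2 and Triton X-100. Percent inhibition was fitted to a 4-parameter Hill curve.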

Compound | Potency | activity change, negative = inhibition [%]
CCC(CC)(CC(=O)Nc1cccc(/C=C/c2nc(C3CCC3)cs2)c1)C(=O)O | 21.5 µM (active) | –
CC1(COc2ccc(CC3SC(=O)NC3=O)cc2)CCCCC1 (stereo not given) | – | 2.2
CC(C)=CCOc1ccc(/C=C/C(=O)c2ccc(OCC=C(C)C)cc2OCC(=O)O)cc1 | 66.3 µM (active) | –
O[C@@H](c1cc(C(F)(F)F)nc2c(C(F)(F)F)cccc12)[C@H]1CCCCN1 | – | 0.711
CCc1oc2ccccc2c1C(=O)c1cc(Br)c(O)c(Br)c1 | 24.1 µM (active) | –
C[C@H]1O[C@@H](O[C@H]2CC[C@@]3(C)[C@H](CC[C@@H]4[C@@H]3C[C@@H](O)[C@]3(C)[C@@H](C5=CC(=O)OC5)CC[C@]43O)C2)C[C@H](O)[C@@H]1O[C@H]1C[C@H](O)[C@H](O[C@H]2C[C@H](O)[C@H](O[C@@H]3O[C@H](CO)[C@@H](O)[C@H](O)[C@H]3O)[C@@H](C)O2)[C@@H](C)O1 | – | -7.39
C=C1c2cccc(O)c2C(O)=C2C(=O)[C@]3(O)C(O)=C(C(N)=O)C(=O)[C@@H](N(C)C)[C@@H]3[C@@H](O)[C@H]12 | 8.55 µM (active) | –
